The values below come from PubChem BioAssay AID1259336 (Sattelle Laboratory, UCL Respiratory, Division of Medicine, …, 2017).

Unmarked numbers belong to inactive results. Rule as the data show it: active = log2 fold change growth below about -1.8; inactive = the rest.

A short description of this experiment: anthelmintic activity against nematode growth – whole organism, log2 fold change (AID 1259336).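 Also: growth scored by imaging after five days at 20 °C.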 The conditions noted are these: C. elegans growth, anthelmintic screen; hits give low values.
In the case of `O=C(NCc1ccco1)N1CCN(Cc2ccc(Cl)s2)CC1`, the log2 fold change growth is 0.334. Under `CCCn1c(CNc2ccccc2O)nc2ccccc21` stands 0.228; under `Nc1ncnc2c1ncn2C[C@@H](O)[C@@H](O)C(=O)O`, -0.0899; under `Cc1ccc2cc([C@@H]3NC(=O)c4ccccc4N3)c(Cl)nc2c1`, -0.0454. For `Cn1ncc2c(N3CCOCC3)nc(NCCc3c[nH]c4ccccc34)nc21`, the log2 fold change growth was 0.0196. For `CNc1cc(C)nc([C@@H]2CN(C(=O)c3n[nH]c4ccccc34)CCO2)c1`, the log2 fold change growth was 0.0798. Under `C[C@H]1COC2(CCN(c3nc(=O)c4cc(C(F)(F)F)cc([N+](=O)[O-])c4s3)CC2)O1` stands -0.284.

Regarding `O=C1[C@@H](Oc2ccccc2)[C@@H](c2ccc(Cl)cc2)N1CCn1cnc2c(NCc3ccccc3)ncnc21`, the log2 fold change growth is -0.167.
